PubChem BioAssay (NCI)
This is part of a sample that, as a whole, favours compounds with a hit. Of some 79,000 tested, about 15% had one in any assay. Active and inactive are the calls of the source. Cut-off read from the data, not from the text of the source: active = growth inhibition above about 70%; inactive = the rest. Where a SMILES comes first, the peptide text is derived from it. [ ]: non-standard residue; d: D form. The star is where a group is joined. Cbz = O=C(OCc1ccccc1)*; Dha = C=C(N)C(=O)O

How the values were obtained:
[1] = NCI Yeast Anticancer Drug Screen. Data for the rad50 strain (AID 155);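 note: 0% = growth of vehicle-only cultures of the same strain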; settings: S. cerevisiae rad50 strain growth inhibition; at 50.0 µM; stronger effect = higher value
In short: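 Compounds were tested on a yeast strain with an engineered DNA damage repair alteration; the reported value is growth inhibition normalised to vehicle treatment.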

[2] = NCI Yeast Anticancer Drug Screen. Data for the mec2-1 strain (AID 157); settings: S. cerevisiae mec2-1 strain, at 50.0 µM, stronger effect = higher value
In short: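 Compounds were applied to mec2-1 yeast cells. Their growth was then compared with that of vehicle-treated cultures to give growth inhibition.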

[3] = NCI Yeast Anticancer Drug Screen. Data for the sgs1 mgt1 strain (AID 161);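 note: 0% = growth of cultures given vehicle only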; settings: S. cerevisiae sgs1 mgt1 strain, at 50.0 µM, stronger effect = higher value
In short: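 Yeast cells carrying a defined DNA-repair defect were exposed to test compounds. Growth inhibition was measured relative to vehicle-treated controls.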

[4] = NCI Yeast Anticancer Drug Screen. Data for the cln2 rad14 strain (AID 165);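 note: 0% = growth equal to vehicle treated cultures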; settings: S. cerevisiae cln2 rad14 strain, at 50.0 µM, stronger effect = higher value
In short: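 Strain: cln2 rad14 yeast, altered in cell cycle control and DNA damage repair. Read-out: growth inhibition vs vehicle.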

[5] = NCI Yeast Anticancer Drug Screen. Data for the bub3 strain (AID 167); settings: S. cerevisiae bub3 mutant strain, at 50.0 µM, stronger effect = higher value
In short: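 Growth of a checkpoint-deficient yeast mutant is measured after compound exposure. Values represent inhibition relative to vehicle.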

[6] = NCI Yeast Anticancer Drug Screen. Data for the mlh1 rad18 strain (AID 175); settings: S. cerevisiae mlh1 rad18 strain growth inhibition; at 50.0 µM; stronger effect = higher value
In short: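 A repair-deficient yeast strain is exposed to test compound, and growth is scored relative to vehicle-treated controls.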

Measured: growth inhibition

NC(CSC(c1ccccc1)(c1ccccc1)c1ccccc1)C(=O)OC(c1ccccc1)c1ccccc1 (stereo unspecified)
inactive: [1] 19.3% | [2] -7% | [3] 29.6% | [4] -44.5% | [5] -18.7% | [6] 22.2%

CN(C)c1ccc(C=C2/C(=N\O)c3ccccc3/C2=N/O)cc1
inactive: [1] -1.5% | [2] 38.1% | [3] 39% | [4] -8.2% | [5] 34.2% | [6] 48.1%

Cn1c(=O)c2nc(SC3CCCCC3)n(C)c2n(C)c1=O
inactive: [1] -12.7% | [2] -9.05% | [3] -9.85% | [4] -28.3% | [5] 4.5% | [6] -15.3%

COc1cccc(C=Nc2cc(C)ccn2)c1O.COc1cccc(C=Nc2cc(C)ccn2)c1O.[Cu]
inactive: [1] 3.45% | [2] -7.75% | [3] 9.75% | [4] 14.2% | [5] -11.6% | [6] 38.6%

CCc1nc(N)nc(N)c1-c1ccc(N(CC)Cc2ccccc2)c([N+](=O)[O-])c1
inactive: [1] 7.35% | [2] -3.05% | [3] -6.05% | [4] 7.5% | [5] 3.4% | [6] -3.85%

C=CCc1ccc(OC(=O)Nc2ccc(S(=O)(=O)CC)cc2)c(OC)c1
inactive: [1] 1.65% | [2] -12.8% | [3] -26.4% | [4] -19.9% | [5] -14.2% | [6] -10.3%

CSc1nc(NC2OCC(OC(C)=O)C(OC(C)=O)C2OC(C)=O)c2c(n1)OCC2=O (stereo unspecified)
inactive: [1] -17% | [2] -21.6% | [3] -21.6% | [4] 6.1% | [5] 13.4% | [6] -10.5%

Cc1cccc(NC(=O)C(Cl)Cl)n1
inactive: [1] -2.3% | [2] -20.8% | [3] -24.4% | [4] -43.8% | [5] -1.95% | [6] -18.1%

COc1cccc(NC(=O)C(=O)C(C(C)=O)c2nc3ccc(Cl)cc3[nH]c2=O)c1 (stereo unspecified)
inactive: [1] -16.3% | [2] 3.7% | [3] -19.2% | [4] 15.4% | [5] 2.25% | [6] -5.4%

O=C(N=Nc1c(O)[nH]c2ccccc12)C(=O)N=Nc1c(O)[nH]c2ccccc12
inactive: [1] -4.95% | [2] 8.35% | [3] 9.5% | [4] -1.1% | [5] 7.15% | [6] 26.6%

C[N+](C)(C)CCOC(=O)c1ccccc1CCl
inactive: [1] 19.8% | [2] 8.35% | [3] 31.6% | [4] 50.1% | [6] -17.1%
active: [5] 97.3%

O=C(O)CCn1cnc2c(=S)nc[nH]c21
inactive: [1] -23.2% | [2] -23.1% | [3] -28.4% | [4] -3.05% | [5] -54.6% | [6] -16.5%

CCC(=O)OCCOC(=O)CC
inactive: [1] 26.8% | [2] 16.7% | [3] 6.9% | [4] 18.6% | [5] 23.6% | [6] 9.25%

CCOP(=O)(OCC)C(C(=O)OC)C(=O)C(=O)Nc1c(C)cc(Br)cc1C (stereo unspecified)
inactive: [1] -42.1% | [2] -17.2% | [3] -23.9% | [4] -1.8% | [5] -3.85% | [6] -17.6%

CS(=O)(=O)OC[C@@H](O)[C@@H](O)COS(C)(=O)=O
inactive: [1] -2.15% | [2] 7.4% | [3] -1.85% | [4] -57.1% | [5] 3.55% | [6] -6.85%

O=C(COc1cccc(Cl)c1)Nc1ccc(C(=O)CCl)cc1
inactive: [1] 23.9% | [2] 49.5% | [3] 35.9% | [4] 11.8% | [5] 47% | [6] 44.5%

C/C(CCl)=N/NC(N)=S
inactive: [1] -13.2% | [2] -2.5% | [3] -18.4% | [4] 7% | [5] -11.9% | [6] -12.5%

CCc1ccc(NC(=O)CCC(=O)O)cc1
inactive: [1] -1.15% | [2] -9.15% | [3] 4.75% | [4] -90.5% | [5] -4.9% | [6] -16.9%

CS(=O)(=O)OC(OS(C)(=O)=O)(OS(C)(=O)=O)OS(C)(=O)=O
inactive: [1] 15.9% | [2] 6.2% | [3] 0.65% | [4] -7.9% | [5] -2.4% | [6] 9.3%

Cc1cc(C)c(NC(N)=S)cc1C
inactive: [1] 7.65% | [2] -23.2% | [3] -5.35% | [4] -7.7% | [5] -5.55% | [6] 7.55%

C(=C\c1nc2ccccc2nc1/C=C/c1ccccc1)/c1ccccc1
inactive: [1] -25.9% | [2] -9.4% | [3] -13.8% | [4] -12.3% | [5] 2.7% | [6] 9.45%

CCCCOc1ccc(Nc2c(C(=O)O)cnc3cc4c(cc23)OCO4)cc1
inactive: [1] -11.1% | [2] 3.25% | [3] -13.7% | [4] 5.4% | [5] -4.85% | [6] 18.4%

Nc1ccc(OCCc2c(N)nc(N)nc2N)cc1
inactive: [1] -1.2% | [2] 7.15% | [3] 12.4% | [4] -4.05% | [5] 22.7% | [6] 9.7%

C=C(NC(=O)CNC(=O)OCc1ccccc1)C(=O)O (Cbz-Gly-[Dha]-OH)
inactive: [1] 3.05% | [2] 11.2% | [3] 7.4% | [4] -9.85% | [5] 15.7% | [6] 14%

Cc1ccc(S(=O)(=O)NC(=O)C#CCOC2CCCCO2)cc1 (stereo unspecified)
inactive: [1] 8.7% | [2] -0.85% | [3] -3.3% | [4] 14.3% | [5] 22.6% | [6] 18.2%

CCOC(=O)c1cnc2c(ccc3ncccc32)c1OCC
inactive: [1] -12.2% | [2] -23.1% | [3] 7.8% | [4] 17.2% | [5] 10.8% | [6] 12.1%

COc1cc(/C=N/N=C(\N)NO)cc(OC)c1OC
inactive: [1] -6.5% | [2] 3.85% | [3] 2.4% | [4] 6.35% | [5] 1% | [6] 4.55%

CC(=O)O[C@@H]1C[C@H](C)CC(C)(C)C1
inactive: [1] 3.35% | [2] 5.75% | [3] -10.6% | [4] -3.7% | [5] 0.4% | [6] -3.1%

CN(CC(C)(C)C=O)C(=O)c1ccccc1
inactive: [1] 8.05% | [2] -5.45% | [3] -10% | [4] -8.3% | [5] -19.1% | [6] -1%

CC(C)CCNCCCCCCl
inactive: [1] 62.5% | [2] 37.3% | [3] 36.7% | [4] 36.6% | [5] 26.8% | [6] 67.1%

CONCc1ccc(C(=O)NC(C)C)cc1
inactive: [1] -10.6% | [2] -6.75% | [3] -5.95% | [4] -3.65% | [5] -0.3% | [6] -11.8%

CCCCOC(=O)c1ccc(NC(=O)Nc2cc([N+](=O)[O-])ccc2F)cc1
active: [6] 71.2%
inactive: [1] 56.4% | [2] 54.6% | [3] 63% | [4] 54.6% | [5] 12.3%

COc1ccc(NC(C)=O)c(C(O)CCNC(C)=O)c1 (stereo unspecified)
inactive: [1] -14.1% | [2] -13.3% | [3] -25.9% | [4] -7.8% | [5] -40.1% | [6] -28.5%

OCC(O)CNc1ncnc2ccccc12 (stereo unspecified)
inactive: [1] -1.65% | [2] -11.8% | [3] 3.4% | [4] -26.4% | [5] 1.7% | [6] 10.2%

COc1ccc(CC(CN)P(=O)(O)O)cc1 (stereo unspecified)
inactive: [1] 29.3% | [2] 4.2% | [3] 8.5% | [4] 4.45% | [5] 15.1% | [6] 4%

O=c1nnc(O)c2ccn(O)cc1-2
inactive: [1] -34.6% | [2] -19% | [3] 1.65% | [4] -40.1% | [5] -8.95% | [6] -7.4%

CCC(O)(c1ccccc1)C(O)c1ccccc1 (stereo unspecified)
inactive: [1] -2.35% | [2] 8.9% | [3] -4.4% | [4] 3.8% | [5] 4.95% | [6] -15.8%

O=[N+]([O-])c1ccccc1C=NC12CC3CC(CC(C3)C1)C2
inactive: [1] 15% | [2] -9.15% | [3] 9.95% | [4] -49.2% | [5] -15.3% | [6] 3.45%

COc1c(-c2cccs2)oc2c(CC(=O)O)cccc2c1=O
inactive: [1] 10.9% | [2] -10.8% | [3] 28.1% | [4] 5.9% | [5] 17.7% | [6] -26%

O=C(OCCO)c1ccc(O)c(O)c1
inactive: [1] 14.6% | [2] -4.65% | [3] 3.1% | [4] -25.8% | [5] -6.1% | [6] 7.55%

CC([C@H](c1ccccc1)C1CCC(C(N)=O)(N2CCOCC2)C1)[N+](=O)[O-] (stereo partly specified)
inactive: [1] 5.8% | [2] 7.9% | [3] 12.3% | [4] 39.1% | [5] 4.45% | [6] 9.85%
